From PubChem BioAssay
RN4220 kill: kills Staphylococcus aureus RN4220. inhibition, % (concentration not given with the values). actives 0.33% (n = 330,000). AID 1259311. S. aureus RN4220 growth, OD600, 16 h; in the data active = inhibition above about 85%
BJeLR viability: kills HRASV12-expressing BJeLR cells | BJeLR (HRASV12) viability, CellTiter-Glo ATP luminescence, 48 h | inhibition, % (test concentration not listed) | actives 0.17% (n = 300,000); in the data active = inhibition above about 50%
Sa ugtP lethal: growth inhibition of S. aureus ugtP deletion strain; S. aureus RN4220 ugtP deletion, OD600 growth, 16 h; growth inhibition, % (no concentration beside the values); actives 0.54% (n = 330,000); AID 1259309; in the data active = growth inhibition above about 68%
Large screens that a line does not name were inactive; ! = not confirmed by another sample. Sampled rows, rich in hits. Any-hit rate of the full collection: about 0.65%.

COc1ccccc1NC(=S)N=Nc1c(O)[nH]c2ccc(Br)cc12	none
O=C1CCCN1c1ncc(S(=O)(=O)c2ccc([N+](=O)[O-])cc2)s1	none
CN1C(=O)CC(C(=O)Nc2ccccc2F)SC1=Nc1ccc2c(c1)OCO2 (stereo not given)	none
CCn1cc(C(=O)O)c(=O)c2cnc(N3CCN(C(=S)NC(=O)c4ccc(OC)cc4)CC3)nc21	Sa ugtP lethal 86
COc1ccccc1OC(=O)CCN1c2ccccc2Sc2ccccc21	none
Cc1nc(SCc2ccccc2F)c2cnn(-c3ccccc3)c2n1	Sa ugtP lethal active
N#C/C(=N\Nc1ccc(Cl)cc1)C(N)=S	none (no result: RN4220 kill, Sa ugtP lethal)
O=C(O)c1ccc(/C=N/Nc2nc3ccccc3[nH]2)cc1	none (no result: RN4220 kill, Sa ugtP lethal)
Cc1c(Nc2cc(Cl)c3nonc3c2[N+](=O)[O-])c(=O)n(-c2ccccc2)n1C	none (no result: BJeLR viability)
COc1ccc(C(C(=O)NC2CCCC2)N(Cc2cccs2)C(=O)c2ccn[nH]2)cc1OC (stereo not given)	none
O=C(CCl)c1ccc2c(c1)CCN2C(=O)C1CCCCC1	RN4220 kill 98, Sa ugtP lethal 99
CCOC(=O)c1c(N)sc(C(O)(C(F)(F)F)C(F)(F)F)c1-c1ccc(Cl)cc1	RN4220 kill 100, Sa ugtP lethal 100
O=C(NCCCNc1ccc([N+](=O)[O-])cc1)C(F)(F)F	none
CCN(CC)c1ccc(C(=S)NC2CCCCC2)cc1	Sa ugtP lethal active
O=Nc1c2cc(-c3ccccc3)[nH]nc-2c2ccccc12	BJeLR viability 69
O=C(NN=C1C2CN3CCN(C2)CC1(c1ccccc1)C3)Nc1ccccc1	none (no result: BJeLR viability)
Cc1ccc(NC(=O)CN2CCCC2)c2c1CC(C)(C)O2	none
O=C(N/N=C1\C(=O)c2cccc3cccc1c23)c1ccc(O)cc1	none
COc1ccccc1-[n+]1c(C)cc(/C=C2\Sc3ccccc3N2C)cc1C	RN4220 kill 100, BJeLR viability 73, Sa ugtP lethal 100
CC1CCC(C(C)C)C(OC(=O)Cn2c(-c3ccccc3)[n+](C)c3ccccc32)C1 (stereo not given)	RN4220 kill 99, Sa ugtP lethal 100
CCCOc1ccc(C(=O)ON=C(CC)c2ccc(C)cc2)cc1	Sa ugtP lethal 93 (no result: BJeLR viability)
CC(C)(C)n1cnc2cc(NC(=O)c3ccco3)ccc21	none
CCOC(=O)c1cnn(-c2nc(SC)nc3sc4c(c23)CCCC4)c1N	RN4220 kill 99.8, Sa ugtP lethal 100.2
CC(C)Cn1c(=O)c(C(=O)NN=Cc2cccc(F)c2)c(O)c2ccccc21	RN4220 kill 100.5, Sa ugtP lethal 99.1 (no result: BJeLR viability)
O=C(Nc1nnc(C2CC2)s1)C1COc2ccccc2O1 (stereo not given)	none
CCc1cc2c(SCC(=O)N(C)C3CCS(=O)(=O)C3)ncnc2s1 (stereo not given)	none
CCN(CC)c1ccc(/C=N/NC(=O)c2cccc(S(=O)(=O)N3CCOCC3)c2)c(O)c1	BJeLR viability 53.6 (no result: RN4220 kill, Sa ugtP lethal)
N#CC(=NNc1ccc(Cl)cc1)C(=O)c1ccsc1	RN4220 kill 99.7, Sa ugtP lethal 99.0 (no result: BJeLR viability)
CCOC(=O)N1CCN(C(=O)c2cn(CC)c3cc(N4CCN(C)CC4)c(F)cc3c2=O)CC1	none (no result: RN4220 kill, Sa ugtP lethal)
CCCOc1ccc(NC(=O)CC2C(=O)N(CC)C(=S)N2Cc2cccs2)cc1 (stereo not given)	none
Cn1c(=O)n(Cc2ccccc2Cl)c(=O)c2c1[nH]c(=S)n2C	none
CCn1c(=O)c(C(=O)Nc2ccccc2S(N)(=O)=O)c(O)c2ccccc21	none
COc1ccc(-c2coc3cc4oc(=O)c(CC(=O)O)c(C)c4cc23)cc1	none
CCCCCc1ccc(OCCCC[n+]2ccc(C)cc2)c(CCCCC)c1	RN4220 kill 99, Sa ugtP lethal 100 (no result: BJeLR viability)
CCOc1cccc2cc(C(=O)Nc3cc(C)on3)c(=O)oc12	none
CCCOc1cccc(C2C(C(=O)c3cc4ccccc4o3)=C(O)C(=O)N2c2cc(C)on2)c1 (stereo not given)	RN4220 kill 100.4, Sa ugtP lethal 99.8
NC1=NC[C@H](Cc2ccc(O)cc2)N1CCc1cc(C(F)(F)F)cc(C(F)(F)F)c1	none (no result: RN4220 kill, Sa ugtP lethal)
CCN(CC(=O)NCc1ccc(Cl)cc1)C(=O)c1cc(S(=O)(=O)NCc2ccccc2)ccc1C	none
COc1cc(Br)c(/C=C/c2ccc3cccc(O)c3n2)cc1OC	none
Cc1cccc(OCc2n(CC(=O)OC3CC(C)CCC3C(C)C)c3ccccc3[n+]2C)c1 (stereo not given)	none (no result: RN4220 kill, Sa ugtP lethal)
Cc1ccc2c(Cl)cc(Cl)c(O)c2n1	RN4220 kill 99.4, Sa ugtP lethal 99.1 (no result: BJeLR viability)
N#C/C(=N\Nc1ccc(Cl)cc1)C(=O)c1ccsc1	none (no result: RN4220 kill, Sa ugtP lethal)
Cc1nn(-c2ccc(F)cc2F)c(=O)c2noc(C)c12	none
CN(c1ccc(OCC(=O)N2CCOCC2)cc1)S(=O)(=O)c1ccc(F)cc1	none
COc1cc(C2=NOC(C(=O)NCc3cccs3)C2)cc(OC)c1OC (stereo not given)	none
